# Source: PubChem BioAssay AID2685 (National Center for Advancing Translational Sciences (NCATS), 2010)
# In all, about 320,000 compounds went through this assay and about 2,100 (0.66%) were called active. Roughly 53% stayed inconclusive and do not appear here. The call rests on the fitted dose curve; in most records, active means well fitted inhibition curve with a large enough effect in the signal ratio, with a control signal flat (not every such curve was filed as active); inconclusive means small, poorly fitted or top-dose-only effect, or effect the other way, or a change in a side signal; inactive means flat fitted curve, though single readings scatter; the % refers to the signal ratio. The entries come from a sample that favours actives as a whole.
# Test: qHTS Assay for Lipid Storage Modulators in Drosophila S3 Cells;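 on cell number change: cells counted by Cell Tracker Red CMTPX staining in the red channel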; on lipid storage change, negative = inhibition: on the % scale 0 is the no-effect control and ±100 the full control effect
# Details: BODIPY lipid droplet fluorescence, 18-24 h, cells fed with added oleic acid; cell number change: measured here: cell count max response; series mostly up to 46.1 µM; lipid storage change, negative = inhibition: at the top concentration
# Procedure, shortened: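 Drosophila S3 cells got compounds at several concentrations plus oleic acid (400 uM solution). Laser-scanning cytometry with 488 nm excitation read lipid droplets at 500-530 nm and cells at 575-640 nm. Percent activity was relative to 20 uM Triacsin C.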
# Potency means the concentration at half of the fitted maximal effect.
SMILES,"lipid storage change, negative = inhibition",cell number change [%],Potency,outcome
O=C(c1ccc(S(=O)(=O)Nc2cccc(C(F)(F)F)c2)cc1)N1CCC1,18.7% (inactive),1.62,–,–
CC(CNC(=O)c1cc(Cl)ccc1[N+](=O)[O-])NC(=O)c1cc(Cl)ccc1[N+](=O)[O-] (configuration not stated),-13.7% (inactive),-7.89,–,–
O=C(NCC1CCCN1S(=O)(=O)c1ccccc1)C(=O)NC1CC1 (configuration not stated),18.1% (inactive),–,–,–
CCCCC(=O)Nc1ccc(C(=O)N2CCN(C)CC2)cc1,13.2% (inactive),–,–,–
Cc1nn(CC(=O)NCc2cccnc2)c(C)c1[N+](=O)[O-],4.48% (inactive),15.3,–,–
CCN(CC)CCn1c(=N)n(CC(O)c2ccco2)c2ccccc21 (configuration not stated),-0.632% (inactive),6.57,–,–
Cc1ccc(S(=O)(=O)NNC(=O)C2CCCCC2)cc1,–,6.31,0.651 µM (active),–
COc1ccc2ccccc2c1/C=N/NC(=O)c1ccc([N+](=O)[O-])cc1,-10.6% (inactive),-15.8,–,–
Cc1cc(C)c(S(=O)(=O)N2CCN(C(=O)N3CCOCC3)CC2)c(C)c1,–,-4.21,3.66 µM (active),–
CC(=O)c1ccccn1,9.67% (inactive),12.7,–,–
COc1ccc(N2CCN(CC(=O)c3ccccc3)CC2)cc1,–,8.26,–,inactive
O=CC1=C(N2CCOCC2)/C(=C\c2ccccc2)CC1,6.77% (inactive),1.5,–,–
O=C(/C(=C/c1cccc(Cl)c1)c1nc2ccccc2[nH]1)c1ccccc1,–,-22.6,9.2 µM (active),–
COCCSc1nc(N)c(NC(=O)c2ccco2)c(=O)[nH]1,-9.67% (inactive),-16.8,–,–
COCCN(C(=O)c1ccco1)c1nnc(-c2ccc(F)cc2)s1,-8.18% (inactive),4.04,–,–
CN1CCCN(C(=O)c2c(F)cccc2Cl)CC1,–,-3.31,1.64 µM (active),–
COc1ccc(N2CCN(CC(=O)c3ccc(Cl)cc3)CC2)cc1,–,–,6.51 µM (active),–
S=C(Nc1ccccn1)Nc1ccccc1Cl,–,-6.96,–,inactive
CCOC(=O)c1sc(=NC(=O)c2cccc(C)c2)n(C)c1C,3.79% (inactive),–,–,–
COc1cccc(C(=O)Nc2nnc(-c3ccccc3)s2)c1,-1.19% (inactive),0.556,–,–
Cn1cc(CN2CCC(CO)CC2)c(-c2ccc(Oc3ccccc3)cc2)n1,15.5% (inactive),-5.37,–,–
CCC(=O)Nc1ccc2oc(-c3cccnc3)nc2c1,6.31% (inactive),17.6,–,–
CCCOc1ccccc1C(=O)N(Cc1ccco1)C1CCS(=O)(=O)C1 (configuration not stated),-5.58% (inactive),-17.8,–,–
COc1ccc(C2=CC(=O)C[C@H](c3ccc(F)cc3)C2)cc1F,–,–,–,inactive

SMILES,"lipid storage change, negative = inhibition",cell number change [%],Potency,outcome
COc1ccccc1N1CCN(C(=O)/C=C/c2cccc([N+](=O)[O-])c2)CC1,-0.92% (inactive),9.07,–,–
CC1CC(c2ccccc2)=Nc2ccccc2N1 (configuration not stated),–,13.7,0.82 µM (active),–
Cc1ccc(OCC(=O)Nc2ccc(S(=O)(=O)N3CCOCC3)cc2)c(C)c1,–,25.8,–,inactive
COCCOC(=O)c1c(NC(=O)COC(=O)Cc2cccc(OC)c2)sc(C(N)=O)c1C,–,–,6.51 µM (active),–
N#Cc1c(NC(=O)c2ccc(Cn3cc(Br)cn3)o2)sc2c1CCCCC2,-16.2% (inactive),0.806,–,–
CC(C)NC(=O)C(c1ccc(F)cc1)N(C(=O)CCC(=O)Nc1ccccn1)c1cccc(F)c1 (configuration not stated),24.5% (inactive),7.14,–,–
O=C(O)c1c(Cl)nc2ccccn12,–,-7.31,4.61 µM (active),–
Cc1cc2n(n1)SC(Nc1cc(Cl)ccc1Cl)N2 (configuration not stated),-11.4% (inactive),-3.68,–,–
CC1CC(C)CN(C(=O)COC(=O)Cc2c[nH]c3ccccc23)C1 (configuration not stated),23% (inactive),–,–,–
O=C(CCCc1ccccc1)c1ccc2c(c1)OCCO2,5.96% (inactive),-0.322,–,–
Cc1ccc(NS(=O)(=O)c2ccc(NS(=O)(=O)c3cccs3)cc2)cc1,–,–,–,inactive
CCOc1ccc2c(c1)C(C)=CC(C)(C)N2S(=O)(=O)c1ccc(C)cc1,0.5% (inactive),-19.8,–,–
CNC(C)C#Cc1ccc2oc3cccc(OC)c3c(=O)c2c1 (configuration not stated),-27.3% (inactive),16.5,–,–
CCOc1ncccc1C(=O)Nc1cccc(C(=O)Nc2cccc(S(=O)(=O)CCO)c2)c1,-0.285% (inactive),-9.36,–,–
CN1CCN(NC(=S)Nc2ccccc2)CC1,-1.16% (inactive),5.3,–,–
CC(=O)NCCc1ccc(S(=O)(=O)N2CCOCC2)cc1,–,-15.6,18.4 µM (active),–
CCN(CC)C(=O)CSc1nc(C)cc(C)n1,–,-1.44,–,inactive
Cc1ccc(-c2ccc(=O)n(CCC(=O)N3CCN(Cc4ccccc4)CC3)n2)cc1,–,–,–,inactive
O=C(Nc1ccccn1)c1ccc(Cl)c(S(=O)(=O)N2CCOCC2)c1,-1.8% (inactive),13.7,–,–
C=CCNC(=O)/C(C#N)=C\c1cc(Cl)c(O)c(OCC)c1,-22% (inactive),2.03,–,–
CC(C)N1C/C(=C/c2cccnc2)C(=O)/C(=C/c2cccnc2)C1,–,-15.1,23.1 µM (active),–
Cc1cccc([C@@H]2[C@@H]3C(=O)N(Cc4ccccc4)C(=O)[C@@H]3[C@]3(C)C(=O)N(c4cccc(Cl)c4)C(=O)N23)c1,-18.9% (inactive),-9.71,–,–
CCC(C)NC(=O)[C@H]1N2C(=O)c3ccccc3C2SC1(C)C (some centres not stated),–,25,–,inactive
O=C1C(Cl)=C(N2CCOCC2)C(=O)N1c1ccccc1F,–,-18.5,–,inactive
